KB-3-1 cytotox: KB-3-1 parental cell cytotoxicity; KB-3-1 viability, CellTiter-Glo ATP luminescence, 72 h; Potency, µM (titrated, usually from 46.1 µM), actives largely listed as cytotoxic; 400,000 compounds, 1.4% hits; AID 1347075; further: nearly all actives have a fitted effect of over 60% in size
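Screening of KB-3-1 cells (DMEM, 10% FBS, phenol-red free) ran from lowest to highest compound concentration; after 72 h at 37 °C viability was read luminescently and curves fitted.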
KB-V1 cytotox: kills drug-selected multidrug resistant KB-V1 cells; KB-V1 MDR cells viability, CellTiter-Glo, 72 h; Potency, µM (highest dose often 46.1 µM), hits mostly cytotoxic; 400,000 compounds, 3.4% hits; AID 1347076; further: nearly all actives have a fitted effect of over 60% in size
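In this primary screen, KB-V1 cells overexpressing P-gp are incubated with library compounds (lowest to highest concentration) for 72 h at 37 degrees C before a luminescent ATP viability read.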
SW480 rereplic: induces DNA re-replication in SW480 colon adenocarcinoma cells. 340,000 compounds, 1.8% hits. SW480 DNA re-replication, Hoechst DNA content imaging, 48 h. AID 624297. Potency, µM (doses to about 46.1 µM), usual class: activators; further: nearly all actives have a fitted effect of over 55% in size
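Quantitative HTS format with DMSO vehicle controls; 48 hr drug incubation at 37 C, then 40 min Hoechst staining and scanning imager measurement at 405 nm excitation.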
MCF10A rerep: DNA re-replication induction in MCF 10a cells. AID 624296. MCF 10A DNA re-replication, Hoechst nuclear intensity, 48 h. Potency, µM (top dose mostly 46.1 µM), usual class: activators. 350,000 compounds, 2.9% hits; further: nearly all actives have a fitted effect of over 50% in size
ELG1 repair inh: ELG1-dependent DNA repair inhibition | 330,000 compounds, 2.3% hits | HEK293T ELG1-luciferase reporter, luminescence, 16 h; DNA damage induced by 5-fluorouridine | Potency, µM (top dose mostly 46.1 µM), most hits filed as inhibitors | AID 504467; further: nearly all actives have a fitted effect of over 55% in size
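HEK293T cells expressing luciferase-tagged ELG1 (2,000/well) received 5-Fluorouridine plus compound or DMSO for 16 hr at 37 °C. Luciferase was read by ONE-Glo luminescence after 30 min at room temperature.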
Of the large screens only hits and unclear results are named; the others gave an inactive call. Only some compounds are listed: those with a hit (about 8.1% of all), similar ones and a draw of the others. The call rests on the fitted dose curve; in most records, active means well fitted curve in the direction sought with a large enough effect; inconclusive means small, poorly fitted or top-dose-only effect, or another doubt; inactive means no such curve, though single readings can be large; an effect the other way counts as inactive or inconclusive.

CC(Oc1cccc(F)c1)c1ccnc2nc(/N=C/N(C)C)nn12 (stereo unspecified)	KB-3-1 cytotox inconclusive
C=CS(=O)(=O)N(Cc1ccccc1Br)[C@H](CO)Cc1ccccc1	KB-3-1 cytotox inconclusive, KB-V1 cytotox inconclusive, SW480 rereplic inconclusive, MCF10A rerep 16µM (no result: ELG1 repair inh)
Cc1cc(C)c2nc(Nc3nc(-c4ccccc4)cc(=O)[nH]3)nc(C)c2c1	KB-V1 cytotox inconclusive, MCF10A rerep inconclusive, ELG1 repair inh inconclusive
Cc1cc(=O)oc2c(C)c(OC(C)C(=O)NCCCN3CCOCC3)ccc12 (stereo unspecified)	none
OCCN1CCN(c2nc(NCc3ccco3)c3ccccc3n2)CC1	SW480 rereplic inconclusive, MCF10A rerep inconclusive
CCOC(=O)N1CCN(C(=O)/C(=C/c2ccc(Br)cc2)NC(=O)c2ccc(OC)cc2)CC1	KB-V1 cytotox 18.4µM
COc1ccc(C(C(=O)NC2CCCCC2)N(C(=O)CCl)c2ccc(C)cc2)cc1 (stereo unspecified)	KB-3-1 cytotox inconclusive, KB-V1 cytotox inconclusive, SW480 rereplic 2.6µM, ELG1 repair inh inconclusive
O=P(C(=S)Nc1ccccc1Cl)(c1ccccc1)c1ccccc1	KB-V1 cytotox inconclusive (no result: SW480 rereplic, MCF10A rerep, ELG1 repair inh)
CCOC(=O)c1ccc(N2CCN(c3ccccc3F)CC2)c(NC(=O)Nc2cccc(OC)c2)c1	KB-V1 cytotox inconclusive, ELG1 repair inh 16µM
O=C(COC(=O)c1ccccn1)Nc1ccc(S(=O)(=O)N2CCOCC2)cc1	none
Cc1ccc(Cl)cc1N1CCN(C(=O)C2CCN(S(=O)(=O)c3cccnc3)CC2)CC1	KB-V1 cytotox inconclusive
CCCN=C(C)c1c(-c2ccccc2)[nH]n(-c2nc3ccccc3s2)c1=O	KB-V1 cytotox 8.2µM, ELG1 repair inh inconclusive
CC(=O)NNC(=O)c1cc2sccc2s1	KB-3-1 cytotox inconclusive, ELG1 repair inh inconclusive
Cc1ccc(NS(=O)(=O)c2c(C)nc3sccn3c2=O)c(C)c1	none
CC(C)CNC(=S)N1CCC(C(=O)c2ccc(F)cc2)CC1	ELG1 repair inh inconclusive
Cn1nc(N)c2ncc(-c3ccc(Cl)cc3)nc21	KB-V1 cytotox 7.3µM (no result: SW480 rereplic, MCF10A rerep, ELG1 repair inh)
Cc1cc2ccccn2c1C(=O)c1ccc(S(=O)(=O)N(C)C)cc1	KB-3-1 cytotox inconclusive, KB-V1 cytotox inconclusive, SW480 rereplic inconclusive, ELG1 repair inh 16.4µM
CCOc1ccc(C(=O)Nc2ccc(Cc3ccncc3)cc2)cc1Br	KB-3-1 cytotox inconclusive, SW480 rereplic 16µM, MCF10A rerep inconclusive, ELG1 repair inh inconclusive
CC(=O)Oc1ccc(C2(C)CC(C)(C)NC(=S)N2C)c(OC(C)=O)c1 (stereo unspecified)	MCF10A rerep 1.3µM
NC(=O)COC(=O)/C=C/c1cccc(Br)c1	none
COc1ccc(OCC(=O)Nc2ccc3c(c2)nc(CCN2CCN(c4ccccn4)CC2)n3C)cc1	none (no result: SW480 rereplic, MCF10A rerep, ELG1 repair inh)
O=[N+]([O-])c1ccc(NC(=S)N2CCN(c3ccccc3)CC2)cc1	none
CN(Cc1cnc2nc(N)nc(N)c2n1)c1ccc(C(=O)NC(CCC(=O)O)C(=O)O)cc1 (stereo unspecified)	KB-3-1 cytotox 0.0052µM, KB-V1 cytotox inconclusive (no result: ELG1 repair inh)
O=C(CSc1nnc(-c2ccccc2Br)o1)Nc1nncs1	none
CCCN1C(=O)c2ccccc2NC1c1ccc(OC)cc1O (stereo unspecified)	KB-3-1 cytotox inconclusive, KB-V1 cytotox 5.8µM, MCF10A rerep inconclusive
COc1cccc(NC(=S)N2CCC(NC(=O)c3ccco3)CC2)c1	none
COc1ccc(C(C(=O)NC2CCCCC2)N(C(=O)c2cccs2)c2ccc3c(c2)OCO3)cc1 (stereo unspecified)	MCF10A rerep inconclusive
COc1ccc(S(=O)(=O)NCc2ccncc2)cc1OC	ELG1 repair inh 7.31µM
CCOc1ccc(/C=C/c2nc(C#N)c(NCCCOC)o2)cc1	KB-3-1 cytotox 5.17µM, KB-V1 cytotox 2.06µM, SW480 rereplic 2.06µM, MCF10A rerep 3.66µM
CCOC(=O)c1c(NC(=O)CC(C)C)sc(C(C)=O)c1C	none
Cc1cc2c(n1-c1ccc(Cl)cc1)CC(C)(C)CC2=O	KB-V1 cytotox 13µM
CCOC(=O)CCC(=O)Nc1ccc(S(=O)(=O)N2CCCCC2)cc1	none
N#CC1=C(N)Oc2cc(N)ccc2C1c1ccc(F)cc1F (stereo unspecified)	KB-3-1 cytotox inconclusive, KB-V1 cytotox inconclusive, SW480 rereplic 23µM, MCF10A rerep 21µM, ELG1 repair inh inconclusive
Cc1c(C(=O)NCc2ccc(C(C)C)cc2)sc(=O)n1Cc1ccc(S(=O)(=O)N(C)C)cc1	KB-3-1 cytotox inconclusive, KB-V1 cytotox 2.6µM (no result: SW480 rereplic, MCF10A rerep, ELG1 repair inh)
CCCN(CC(=O)Nc1ccccc1OC)C(=O)c1ccc(S(=O)(=O)NCc2ccco2)cc1	none
CC(C)(C)c1nnc(N/N=C/c2ccccc2O)n(N)c1=O	KB-3-1 cytotox inconclusive, MCF10A rerep inconclusive, ELG1 repair inh 21µM
O=C(NCC(=O)N(c1cnc2ccccc2c1)C(C(=O)NC1CCCC1)c1ccncc1)c1ccco1 (stereo unspecified)	ELG1 repair inh inconclusive
O=C(O)CCN1CC2([N+](=O)[O-])CC=C(OCCO)C([N+](=O)[O-])(C1)C2 (stereo unspecified)	SW480 rereplic 3.66µM
O=C(CN1C(=O)NC2(CCCC2)C1=O)Nc1ccc(Cl)cc1F	none
N/C(=N/OCC(=O)Nc1cccc2ccccc12)c1nonc1N	KB-V1 cytotox 15µM
Cc1ccc(S(=O)(=O)N2CCCCC2)cc1NC(=O)c1cccs1	none
Cc1cc(Cl)ccc1Oc1ncc(-c2ccc(Cl)cc2)cn1	KB-V1 cytotox 18µM
CCCN(CCC)C(=O)CSc1nc2n[nH]c(C)c2c(=N)n1-c1ccc(OC)cc1	KB-3-1 cytotox inconclusive, KB-V1 cytotox inconclusive, MCF10A rerep inconclusive, ELG1 repair inh inconclusive
O=[N+]([O-])c1nn(-c2ccc3c(c2)OCCO3)n(O)c1=NC1CCCCCC1	KB-V1 cytotox 16.4µM, ELG1 repair inh inconclusive
N#Cc1ccc(NC2c3ccccc3CC2O)cc1 (stereo unspecified)	KB-3-1 cytotox inconclusive, KB-V1 cytotox 18.4µM (no result: ELG1 repair inh)
COc1ccccc1OCCSc1nc2ccccc2c(=O)[nH]1	MCF10A rerep 20.6µM, ELG1 repair inh inconclusive
Cc1ccc(CN(CC2CCCO2)C(=O)CN2C(=O)C(C(C)C)Oc3ccccc32)o1 (stereo unspecified)	SW480 rereplic inconclusive, ELG1 repair inh inconclusive
CCOC(=O)N1CCN(C(=O)CCCn2c(=S)[nH]c3ccccc3c2=O)CC1	none (no result: ELG1 repair inh)
COC(=O)CCC(=O)N1CCCC(C(=O)c2ccc(Cl)cc2C)C1 (stereo unspecified)	none

Compound activity deposited in PubChem BioAssay by National Center for Advancing Translational Sciences (NCATS).
